From PubChem BioAssay AID1159580 (chemical genetic matrix, 2015)
About 2,000 (36%) of roughly 5,500 compounds were called active. Another 18% or so got no clear call; they are omitted. Cut-off read from the data, not from the text of the source: active = normalized growth mostly below about 0.91 (no sharp cut-off); inconclusive = no clear call, values can overlap the other calls; inactive = mostly above about 0.92. The list shows a part of the results.

Experiment: chemical genetic growth profiling, strain panel (AID 1159580);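 note: tested at 20 µM; growth read once vehicle control cultures reached saturation at 30 °C; 1 = growth at the plate median or of vehicle wells; lower values mean less growth of the strain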
Settings: growth OD

Measured: normalized growth

Oc1cccc(O)c1
inactive: S. cerevisiae deletion strains, locus YJR066W, strain TOR1, stronger effect = lower value 0.971 | S. cerevisiae deletion strains, locus YJR075W, strain HOC1, stronger effect = lower value 1.01 | S. cerevisiae deletion strains, locus YKL009W, strain mrt4, stronger effect = lower value 0.98 | S. cerevisiae deletion strains, locus YKL068W, stronger effect = lower value 0.997 | S. cerevisiae deletion strains, locus YKL085W, strain MDH1 (second series), stronger effect = lower value 0.994 | S. cerevisiae deletion strains, locus YKL085W, strain MDH1, stronger effect = lower value 0.994 | S. cerevisiae deletion strains, locus YKL160W, strain elf1, stronger effect = lower value 1.02 | S. cerevisiae deletion strains, locus YKL190W, strain CNB1, stronger effect = lower value 1.01 | S. cerevisiae deletion strains, locus YKR001C, strain vps1, stronger effect = lower value 0.98 | S. cerevisiae deletion strains, locus YKR026C, strain gcn3, stronger effect = lower value 0.967 | S. cerevisiae deletion strains, locus YKR091W, strain srl3, stronger effect = lower value 0.979 | S. cerevisiae deletion strains, locus YLL001W, strain dnm1, stronger effect = lower value 0.993 | S. cerevisiae deletion strains, locus YLL026W, stronger effect = lower value 1.01 | S. cerevisiae deletion strains, locus YLL041C, strain sdh2, stronger effect = lower value 0.979 | S. cerevisiae deletion strains, locus YLR027C, strain aat2, stronger effect = lower value 0.992 | S. cerevisiae deletion strains, locus YLR039C, strain RIC1, stronger effect = lower value 1.01 | S. cerevisiae deletion strains, locus YLR058C, strain SHM2, stronger effect = lower value 1.01 | S. cerevisiae deletion strains, locus YLR102C, strain apc9, stronger effect = lower value 0.993 | S. cerevisiae deletion strains, locus YLR113W, strain HOG1, stronger effect = lower value 1.01 | S. cerevisiae deletion strains, locus YLR221C, strain rsa3, stronger effect = lower value 0.962 | S. cerevisiae deletion strains, locus YLR258W, strain gsy2, stronger effect = lower value 0.956 | S. cerevisiae deletion strains, locus YLR262C, strain YPT6 (second series), stronger effect = lower value 1 | S. cerevisiae deletion strains, locus YLR262C, strain YPT6, stronger effect = lower value 1.02 | S. cerevisiae deletion strains, locus YLR268W, strain sec22, stronger effect = lower value 0.974 | S. cerevisiae deletion strains, locus YLR320W, strain mms22, stronger effect = lower value 0.944 | S. cerevisiae deletion strains, locus YLR330W, strain CHS5, stronger effect = lower value 1.01 | S. cerevisiae deletion strains, locus YLR342W, strain FKS1 (second series), stronger effect = lower value 0.995 | S. cerevisiae deletion strains, locus YLR342W, strain FKS1, stronger effect = lower value 1 | S. cerevisiae deletion strains, locus YLR357W, strain rsc2, stronger effect = lower value 0.977 | S. cerevisiae deletion strains, locus YLR370C, strain arc18, stronger effect = lower value 0.992 | S. cerevisiae deletion strains, locus YLR371W, strain rom2, stronger effect = lower value 0.992 | S. cerevisiae deletion strains, locus YLR384C, strain iki3, stronger effect = lower value 0.997 | S. cerevisiae deletion strains, locus YLR418C, strain cdc73, stronger effect = lower value 0.961 | S. cerevisiae deletion strains, locus YML016C, strain PPZ1, stronger effect = lower value 1 | S. cerevisiae deletion strains, locus YML032C, strain rad52, stronger effect = lower value 0.983 | S. cerevisiae deletion strains, locus YML120C, strain ndi1, stronger effect = lower value 0.986 | S. cerevisiae deletion strains, locus YML124C, strain tub3, stronger effect = lower value 0.991 | S. cerevisiae deletion strains, locus YMR058W, strain fet3, stronger effect = lower value 0.972 | S. cerevisiae deletion strains, locus YMR078C, strain ctf18, stronger effect = lower value 0.989 | S. cerevisiae deletion strains, locus YMR125W, strain sto1, stronger effect = lower value 0.932 | S. cerevisiae deletion strains, locus YMR129W, stronger effect = lower value 0.974 | S. cerevisiae deletion strains, locus YMR205C, strain PFK2, stronger effect = lower value 0.991 | S. cerevisiae deletion strains, locus YMR223W, strain ubp8, stronger effect = lower value 0.991 | S. cerevisiae deletion strains, locus YMR231W, strain pep5, stronger effect = lower value 0.985 | S. cerevisiae deletion strains, locus YMR263W, strain SAP30, stronger effect = lower value 1.01 | S. cerevisiae deletion strains, locus YMR307W, strain GAS1, stronger effect = lower value 0.989 | S. cerevisiae deletion strains, locus YNL067W, strain RPL9B, stronger effect = lower value 1.02 | S. cerevisiae deletion strains, locus YNL071W, strain lat1, stronger effect = lower value 0.969 | S. cerevisiae deletion strains, locus YNL183C, strain NPR1, stronger effect = lower value 0.951 | S. cerevisiae deletion strains, locus YNL209W, strain ssb2, stronger effect = lower value 0.973 | S. cerevisiae deletion strains, locus YNL233W, strain BNI4, stronger effect = lower value 1.01 | S. cerevisiae deletion strains, locus YNL248C, strain rpa49, stronger effect = lower value 0.957 | S. cerevisiae deletion strains, locus YNL250W, strain rad50, stronger effect = lower value 0.985 | S. cerevisiae deletion strains, locus YNL271C, strain bni1, stronger effect = lower value 0.991 | S. cerevisiae deletion strains, locus YNL298W, strain CLA4, stronger effect = lower value 0.978 | S. cerevisiae deletion strains, locus YNL307C, strain MCK1, stronger effect = lower value 0.988 | S. cerevisiae deletion strains, locus YNL322C, strain KRE1 (second series), stronger effect = lower value 0.967 | S. cerevisiae deletion strains, locus YNR049C, strain mso1, stronger effect = lower value 0.971 | S. cerevisiae deletion strains, locus YNR052C, strain pop2, stronger effect = lower value 0.99 | S. cerevisiae deletion strains, locus YOL006C, strain TOP1, stronger effect = lower value 1.03 | S. cerevisiae deletion strains, locus YOL012C, strain htz1 0.68 | S. cerevisiae deletion strains, locus YOL147C, strain pex11, stronger effect = lower value 0.995 | S. cerevisiae deletion strains, locus YOR001W, strain rrp6, stronger effect = lower value 1.01 | S. cerevisiae deletion strains, locus YOR061W, strain CKA2, stronger effect = lower value 1.01 | S. cerevisiae deletion strains, locus YOR069W, strain VPS5, stronger effect = lower value 1 | S. cerevisiae deletion strains, locus YOR070C, strain gyp1, stronger effect = lower value 0.979 | S. cerevisiae deletion strains, locus YOR080W, strain dia2, stronger effect = lower value 0.987 | S. cerevisiae deletion strains, locus YOR083W, strain WHI5, stronger effect = lower value 0.986 | S. cerevisiae deletion strains, locus YOR106W, strain vam3, stronger effect = lower value 0.983 | S. cerevisiae deletion strains, locus YOR136W, strain idh2, stronger effect = lower value 0.988 | S. cerevisiae deletion strains, locus YOR144C, strain elg1, stronger effect = lower value 0.98 | S. cerevisiae deletion strains, locus YOR184W, strain ser1, stronger effect = lower value 0.977 | S. cerevisiae deletion strains, locus YOR231W, strain MKK1, stronger effect = lower value 1.02 | S. cerevisiae deletion strains, locus YOR265W, strain rbl2, stronger effect = lower value 0.987 | S. cerevisiae deletion strains, locus YOR270C, strain vph1, stronger effect = lower value 0.969 | S. cerevisiae deletion strains, locus YOR290C, strain snf2, stronger effect = lower value 0.922 | S. cerevisiae deletion strains, locus YOR316C, strain cot1, stronger effect = lower value 0.995 | S. cerevisiae deletion strains, locus YPL051W, strain arl3, stronger effect = lower value 1 | S. cerevisiae deletion strains, locus YPL055C, strain LGE1, stronger effect = lower value 1.03 | S. cerevisiae deletion strains, locus YPL078C, strain atp4, stronger effect = lower value 1 | S. cerevisiae deletion strains, locus YPL106C, strain sse1, stronger effect = lower value 0.926 | S. cerevisiae deletion strains, locus YPL240C, strain hsp82, stronger effect = lower value 0.995 | S. cerevisiae deletion strains, locus YPL241C, strain CIN2, stronger effect = lower value 1.01 | S. cerevisiae deletion strains, locus YPL256C, strain CLN2, stronger effect = lower value 1.06 | S. cerevisiae deletion strains, locus YPR119W, strain clb2, stronger effect = lower value 0.959 | S. cerevisiae deletion strains, locus YPR141C, strain kar3, stronger effect = lower value 0.988 | S. cerevisiae deletion strains, locus YPR163C, strain tif3, stronger effect = lower value 0.993 | S. cerevisiae deletion strains, locus YPR167C, strain met16, stronger effect = lower value 0.995 | S. cerevisiae deletion strains, strain wtn01, stronger effect = lower value 0.979 | S. cerevisiae strains, strain wild type, stronger effect = lower value 1
